We go through 8 compounds from PubChem BioAssay (NCI).

SMILES strings stand for the structures. The panel holds about 83,000 compounds, 20% with a hit somewhere; the sample as a whole holds those more often.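 In brief: 96-well plates, 48 h treatment, single concentration, percent growth endpoint.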 Values without a mark were called inactive. Active and inactive are the calls of the source. The calls were made as follows: active = growth percent below 10; inactive = the rest.

Among the test systems are HCT-15 colon; HT29 colon; SNB-75 CNS; SNB-19 CNS; U251 CNS; PC-3 prostate; SK-MEL-5 melanoma; UACC-62 melanoma; LOX IMVI melanoma; SK-MEL-28 melanoma; SK-MEL-2 melanoma; EKVX NSCLC; SN12C renal; UO-31 renal; TK-10 renal; ACHN renal; CAKI-1 renal; A498 renal; CCRF-CEM leukemia; MOLT-4 leukemia.
Holding throughout (assay): NCI-60 one-dose screen, 48 h (100 = growth as untreated, 0 = no growth, -100 = all killed)
Common to all, as to details: 10 µM unless noted

Take `O=C1c2ccccc2C23C(=C(c4cncnc4)c4ccccc42)CCCN13` (stereo not given): the growth with HCT-15 colon is 104%; with HT29 colon, 101%; with SNB-75 CNS, 85.3%; in the assay with SNB-19 CNS it was 93.4%; in the assay on U251 CNS it was 102%; in the assay with PC-3 prostate it was 88.8%. Also, the growth was 98.7% with SK-MEL-5 melanoma; 88.2% in the assay with UACC-62 melanoma; 76.1% with LOX IMVI melanoma; 101% in the assay with SK-MEL-28 melanoma; 106% in the assay with SK-MEL-2 melanoma; 100% in the assay on EKVX NSCLC. The growth was 96.4% in the assay with SN12C renal; 85.6% with UO-31 renal; 97% in the assay on TK-10 renal; 99.2% with ACHN renal; 78.5% in the assay with CAKI-1 renal; 96.4% in the assay with A498 renal. Also, the growth was 102% in the assay with CCRF-CEM leukemia and 107% in the assay with MOLT-4 leukemia.
Take `CCCCCCNC(=O)Oc1ccc(/C(=C(/C)c2ccc(OC)cc2)c2ccc(OCCN3CCCCCC3)cc2)cc1`: the growth is -39.1% (active) with HCT-15 colon; -34% (active) with HT29 colon; 76.8% in the assay with SNB-75 CNS; 39.2% with SNB-19 CNS; 19.6% in the assay with U251 CNS; 24.5% with PC-3 prostate. Also, the growth in the assay on SK-MEL-5 melanoma is 61.2%; with UACC-62 melanoma it was 5.76% (active); with LOX IMVI melanoma, -94.2% (active); in the assay with SK-MEL-28 melanoma it was -36.1% (active); in the assay on SK-MEL-2 melanoma, 74.5%; in the assay on EKVX NSCLC it was 54.8%. Besides, the growth with SN12C renal is 14.5%; with UO-31 renal it was 6.69% (active); with TK-10 renal it was 92.1%; with ACHN renal, 47.7%; in the assay with CAKI-1 renal, 17.3%; with A498 renal, 64.2%. Moreover, the growth in the assay on CCRF-CEM leukemia is 12.4%; in the assay with MOLT-4 leukemia, 9.66% (active).
For `CCOC(=O)c1ccccc1NC1=C(Cl)C(=O)c2nc(C)ccc2C1=O`, the growth is 91.7% with HCT-15 colon; 112% in the assay with HT29 colon; 81.1% in the assay on SNB-75 CNS; 92.8% in the assay with SNB-19 CNS; 104% in the assay on U251 CNS; 96.8% in the assay on PC-3 prostate. The growth is 99.9% in the assay with SK-MEL-5 melanoma; 95% with UACC-62 melanoma; 98.7% with LOX IMVI melanoma; 107% in the assay with SK-MEL-28 melanoma; 112% with SK-MEL-2 melanoma; 95.1% in the assay on EKVX NSCLC. The growth is 88.2% with SN12C renal; 91.9% with UO-31 renal; 147% with TK-10 renal; 101% in the assay on ACHN renal; 98.6% with CAKI-1 renal; 87.4% in the assay on A498 renal. Besides, the growth was 84.3% in the assay on CCRF-CEM leukemia and 84.8% in the assay on MOLT-4 leukemia.
For the compound `COCCOc1ccc2ncc(C#Cc3cncc(C(=O)Nc4ccc(CN5CCN(C)CC5)c(C(F)(F)F)c4)c3)n2n1`, the growth with HCT-15 colon is 0.122% (active); in the assay with HT29 colon, 15.6%; in the assay on SNB-75 CNS, 4.29% (active); with SNB-19 CNS, 18.1%; in the assay with U251 CNS, 37.9%; with PC-3 prostate it was 35%. The growth was 67.4% with SK-MEL-5 melanoma; 31.5% in the assay on UACC-62 melanoma; -88.9% (active) in the assay on LOX IMVI melanoma; -49.4% (active) in the assay on SK-MEL-28 melanoma; -82.7% (active) in the assay on SK-MEL-2 melanoma; 33.6% in the assay on EKVX NSCLC. The growth in the assay on SN12C renal was 10.2%; in the assay on UO-31 renal, 2.58% (active); in the assay on TK-10 renal it was 14.3%; with ACHN renal, 4.87% (active); in the assay on CAKI-1 renal, 1.32% (active); with A498 renal, -50.4% (active). The growth in the assay on CCRF-CEM leukemia was 11.7%; with MOLT-4 leukemia, 13.2%.
For `C#C[C@]1(O)CC[C@H]2[C@@H]3CC=C4c5sc(Nc6cc(Cl)ccc6OC)nc5CC[C@]4(C)[C@H]3CC[C@@]21C`, the growth in the assay on HCT-15 colon was 16.3%; with HT29 colon it was 34.9%; in the assay on SNB-75 CNS, -1.39% (active); in the assay with SNB-19 CNS it was 28.3%; with U251 CNS it was 15.3%; in the assay with PC-3 prostate it was -9.76% (active). Moreover, the growth with SK-MEL-5 melanoma is -43.9% (active); in the assay on UACC-62 melanoma, -3.92% (active); in the assay on LOX IMVI melanoma it was -71.7% (active); in the assay with SK-MEL-28 melanoma, -59.1% (active); in the assay on SK-MEL-2 melanoma it was 1.15% (active); in the assay with EKVX NSCLC, 22.3%. In addition, the growth in the assay on SN12C renal was 53.7%; in the assay with UO-31 renal it was 16.1%; in the assay on TK-10 renal, 48.4%; with ACHN renal, 32.1%; in the assay with CAKI-1 renal, -4.8% (active); in the assay on A498 renal it was -2.08% (active). For the same compound, the results for the growth in the assay with CCRF-CEM leukemia and in the assay with MOLT-4 leukemia were 8.93% (active) and 1.34% (active), respectively.
Turning to `Cn1cc(-c2nnc(N)nc2-c2c[nH]c3ccc(F)cc23)c2cc(Br)ccc21`, the growth with HCT-15 colon was 16.9%; in the assay on HT29 colon, 3.17% (active); in the assay with SNB-75 CNS, 0.251% (active); in the assay with SNB-19 CNS, 25.6%; with U251 CNS, 17.5%; in the assay on PC-3 prostate, 22.6%. Also, the growth in the assay on SK-MEL-5 melanoma was 4.51% (active); in the assay on UACC-62 melanoma, 30.3%; in the assay on LOX IMVI melanoma it was 29%; in the assay on SK-MEL-28 melanoma it was 60.4%; with SK-MEL-2 melanoma it was 11.8%; in the assay on EKVX NSCLC, 27.7%. Besides, the growth was 38.1% with SN12C renal; 41.3% in the assay with UO-31 renal; 61.5% in the assay on TK-10 renal; 40.6% with ACHN renal; 28% with CAKI-1 renal; 3.05% (active) with A498 renal. Also, the growth in the assay with CCRF-CEM leukemia is -4.24% (active); in the assay with MOLT-4 leukemia, -21.3% (active).
Turning to `Cn1cc(-c2nn3cc(-c4ccncc4)nc3s2)c2cc(F)ccc21`, the growth with HCT-15 colon was 38.7%; in the assay with HT29 colon it was 68.8%; in the assay on SNB-75 CNS it was 65%; in the assay with SNB-19 CNS it was 90.1%; in the assay on U251 CNS it was 98.3%; with PC-3 prostate, 68.3%. Besides, the growth in the assay on SK-MEL-5 melanoma was 87.6%; with UACC-62 melanoma, 75.9%; with LOX IMVI melanoma, 10.5%; in the assay on SK-MEL-28 melanoma, 105%; in the assay with SK-MEL-2 melanoma, 99.8%; in the assay with EKVX NSCLC, 72.9%. In addition, the growth with SN12C renal is 88.6%; with UO-31 renal, 55.1%; in the assay with TK-10 renal it was 155%; with ACHN renal it was 84%; in the assay on CAKI-1 renal, 63.4%; in the assay with A498 renal it was 96.3%. For the same compound, the growth was 16% with CCRF-CEM leukemia and 37.3% with MOLT-4 leukemia.
For the compound `CC(C)[C@H]1c2[nH]c3ccccc3c2C[C@H]2C(=O)N(CCCCCCC(=O)NO)CC(=O)N12`, the growth in the assay on HCT-15 colon was 97.5%; in the assay with HT29 colon, 77.4%; in the assay with SNB-75 CNS, 62.9%; in the assay with SNB-19 CNS, 86.7%; with U251 CNS it was 81%; in the assay with PC-3 prostate, 86%. The growth was 75% with SK-MEL-5 melanoma; 56.2% with UACC-62 melanoma; 72.7% in the assay on LOX IMVI melanoma; 71.7% with SK-MEL-28 melanoma; 86.8% in the assay with SK-MEL-2 melanoma; 93% in the assay with EKVX NSCLC. Moreover, the growth in the assay with SN12C renal is 90.2%; in the assay with UO-31 renal, 83.2%; with TK-10 renal, 72%; in the assay on ACHN renal, 98.2%; with CAKI-1 renal, 86.2%; in the assay with A498 renal, 90%. In addition, the growth in the assay with CCRF-CEM leukemia is 27.8%; in the assay with MOLT-4 leukemia, 34.6%.
